From PubChem BioAssay AID720700 (The Scripps Research Institute Molecular Screening Center, 2013) come the findings set out here.

The whole screen tested about 370,000 compounds, of which about 3,100 (0.84%) were called active. This is one part of a sample in which actives are shown more often than they occur. Values without a mark were called inactive. Cut-off read from the data, not from the text of the source: active = inhibition above about 9.5%; inactive = the rest.

The target in this assay is 1-phosphatidylinositol 4,5-bisphosphate phosphodiesterase gamma-1 (Homo sapiens) (UniProt P19174). Description: blockers of human PLCG1 activity – biochemical, fluorescence, purified enzyme, primary screen (AID 720700). The conditions noted are these: purified PLC-gamma1, fluorogenic substrate, at 12.2 µM, hits give high values.
Chain of 1-phosphatidylinositol 4,5-bisphosphate phosphodiesterase gamma-1 (Homo sapiens) (P19174 whole entry, looked up): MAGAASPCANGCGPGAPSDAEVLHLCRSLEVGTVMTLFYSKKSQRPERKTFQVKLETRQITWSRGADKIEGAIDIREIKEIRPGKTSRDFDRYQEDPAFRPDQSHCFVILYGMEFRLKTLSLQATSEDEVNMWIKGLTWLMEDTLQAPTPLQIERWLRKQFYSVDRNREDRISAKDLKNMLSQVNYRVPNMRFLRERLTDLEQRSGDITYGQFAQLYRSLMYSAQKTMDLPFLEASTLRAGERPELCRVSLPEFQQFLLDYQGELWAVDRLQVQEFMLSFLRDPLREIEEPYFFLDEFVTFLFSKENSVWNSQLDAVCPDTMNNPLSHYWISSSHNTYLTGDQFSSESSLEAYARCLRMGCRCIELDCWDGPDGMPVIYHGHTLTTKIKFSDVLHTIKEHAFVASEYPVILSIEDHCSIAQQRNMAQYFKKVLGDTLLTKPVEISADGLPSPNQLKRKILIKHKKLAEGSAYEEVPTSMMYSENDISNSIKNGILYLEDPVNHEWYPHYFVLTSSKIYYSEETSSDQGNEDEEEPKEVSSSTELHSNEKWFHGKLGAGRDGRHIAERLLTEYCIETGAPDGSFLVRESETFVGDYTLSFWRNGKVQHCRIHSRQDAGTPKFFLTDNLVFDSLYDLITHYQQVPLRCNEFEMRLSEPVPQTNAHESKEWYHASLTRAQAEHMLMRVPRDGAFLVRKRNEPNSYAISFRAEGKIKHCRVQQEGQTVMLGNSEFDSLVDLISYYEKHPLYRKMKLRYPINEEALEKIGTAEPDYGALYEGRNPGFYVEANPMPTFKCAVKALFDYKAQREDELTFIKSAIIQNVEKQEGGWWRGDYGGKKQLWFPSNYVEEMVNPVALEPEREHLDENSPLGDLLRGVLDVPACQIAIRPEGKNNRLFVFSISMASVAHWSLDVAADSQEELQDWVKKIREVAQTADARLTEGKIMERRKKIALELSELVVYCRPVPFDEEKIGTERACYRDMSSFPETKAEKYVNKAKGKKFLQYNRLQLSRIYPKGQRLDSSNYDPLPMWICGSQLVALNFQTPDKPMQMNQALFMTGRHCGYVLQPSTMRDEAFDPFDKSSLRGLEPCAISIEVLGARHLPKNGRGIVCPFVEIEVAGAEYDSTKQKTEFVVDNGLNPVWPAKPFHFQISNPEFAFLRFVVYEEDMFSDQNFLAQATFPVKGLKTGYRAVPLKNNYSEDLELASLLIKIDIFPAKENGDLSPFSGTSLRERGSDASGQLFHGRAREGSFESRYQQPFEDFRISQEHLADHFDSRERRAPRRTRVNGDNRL
`Cc1cccc(NC(=O)N2CCCCCC2)c1C`: the inhibition (commonly the relative decrease from the control value, in per cent) was 0.02%.
The same measure for `COc1ccc(CCC(=O)OCC(=O)Nc2ccc(C)c(S(=O)(=O)N(C)C)c2)cc1`: -0.79%; for `COc1ccc(C(=O)Nc2c(N)nc(SCC(=O)Nc3ccc(C(C)=O)cc3)[nH]c2=O)cc1`: -0.47%; for `COC(=O)CN1C(=O)C(O)=C(C(C)=O)C1c1ccc([N+](=O)[O-])cc1` (configuration not stated): 10.5% (active).
In the case of `CN1C(=O)c2cc(NS(C)(=O)=O)ccc2OC[C@@H]2O[C@@H](CC(=O)NCc3ccc(-c4ccccc4)cc3)CC[C@H]21`, the inhibition is -2.2%.
Consider `O=C(O)c1ccc(Cn2c(=S)[nH]c3cc(Cl)ccc3c2=O)cc1`, for which the inhibition was 11% (active).
With `COc1ccc(C(=O)CSc2nnc(-c3cnccn3)n2-c2ccc(C)cc2)cc1` the figure was -2.8%; with `O=C(NCCCN1CCCCCC1)C1CC(=O)N(C2CCCC2)C1` (configuration not stated), -1.08%.
For the compound `CCCC1CCC2(CCCN2CCOC(=O)NCc2ccccc2)CC1` (configuration not stated), the inhibition was 2.03%.
Take `Cc1ccc(NC(=S)NNC(=O)CSc2nnc(SCc3ccccc3Cl)s2)cc1`: the inhibition was -4.17%.
With `O=S(=O)(Nc1ncccn1)c1ccc(NS(=O)(=O)c2cccc(Cl)c2Cl)cc1` the figure was 4.05%; with `COC(=O)[C@]12C[C@H](CC(=O)NCc3ccccc3)C(=O)N(CCC3=CCCCC3)C1=C[C@H](C(C)C)O[C@@H]2C1CC1`, 4.87%; with `Cc1ccc(C(=O)N2CCN(C(=O)N3CCOCC3)CC2)cc1`, 10.4% (active).
With `N#Cc1ccccc1OC[C@@H](O)CN1CCC(C(O)(c2ccccc2)c2ccccc2)CC1` the figure was 2.31%.
The same measure for `Cc1cc(NS(=O)(=O)c2ccc(NC(=O)CSc3nnc(-c4ccc(C(C)(C)C)cc4)n3Cc3ccco3)cc2)nc(C)n1`: -1.67%.
Take `CCOc1ccc(N(CC(=O)Nc2c(C)n(C)n(-c3ccccc3)c2=O)S(=O)(=O)c2ccc(Cl)s2)cc1`: the inhibition was 1.1%.
With `CN[C@H]1C[C@H]2c3cc(N4CCOCC4)ccc3CCN2C[C@H]1[C@H](C)O` the figure was -7.18%.
Turning to `COC(=O)[C@]12C[C@H](CC(=O)N3CCOCC3)C(=O)N(Cc3ccc(Cl)cc3Cl)C1=C[C@H](C(C)C)O[C@@H]2C1CC1`, the inhibition was -1.21%.
The same measure for `COCCNC(=O)C(c1ccc(O)cc1)N(C(=O)CCC(=O)Nc1nccs1)c1ccc(C)cc1` (configuration not stated): 15.2% (active); for `COc1cc(NC(=O)COC(=O)c2ccc([N+](=O)[O-])s2)cc(OC)c1OC`: 16.4% (active).
With `COc1ccc(NC(=O)CC2C(=O)NC3CCCCC3N2C(=O)c2ccc(F)cc2)cc1` (configuration not stated) the figure was 0.91%.
The same measure for `Fc1ccccc1C(c1nnnn1Cc1ccc2c(c1)OCO2)N1CCN(Cc2ccccc2)CC1` (configuration not stated): 0.65%.
In the case of `Cc1cc(C)n(S(=O)(=O)c2cccc([N+](=O)[O-])c2)n1`, the inhibition was 0.37%.
For `CS(=O)(=O)N(Cc1ccc(Cl)cc1)c1ccc(C(=O)NCCSCc2ccco2)cc1`, the inhibition is 9.72% (active).
The same measure for `O=C(c1ccccc1)c1ccc(-c2ccccc2C(=O)NC2CCCCN(Cc3ccc(Cl)cc3)C2=O)cc1` (configuration not stated): 1.5%.
The same measure for `C=CCN1[C@H](CC(C)C)COc2cccc(N3CCCC3)c2S1(=O)=O`: -4.7%; for `C=CCOC/C=C/C#CCN(CC=C)Cc1ccc(OC)cc1OC`: 2.05%.
The same measure for `Cc1cc(C)c(NC(=O)CN2CCOCCOCCOCCOCC2)c(C)c1`: 14% (active); for `Cc1ccc(-n2c(SCC(=O)Nc3ccc(S(=O)(=O)Nc4nccs4)cc3)nnc2-c2ccncc2)cc1`: -4.02%.
`COc1cccc(C(=O)CC(=O)C(=O)Nc2ccc([N+](=O)[O-])cc2C)c1`: the inhibition was -0.82%.
The same measure for `Cc1ccc(-c2nc(C3CCCN(S(=O)(=O)c4ccc(Br)s4)C3)no2)cc1` (configuration not stated): 0.61%.
With `COC(=O)N(C)C[C@@H]1OCc2cnnn2CCCC(=O)N([C@@H](C)CO)C[C@@H]1C` the figure was 14.2% (active); with `O=C1NC2(CCCCCC2)C(=O)N1CCS(=O)(=O)Oc1ccccc1`, 1.93%.
With `CC(C)C(C#CC1CC1)N(Cc1ccc2c(c1)OCO2)C(N)=NC(=O)/C=C/c1cccc(C(F)(F)F)c1` (configuration not stated) the figure was 0.02%.
With `O=c1ccc2c(-c3ccccc3S(=O)(=O)O)c3ccc(O)c(O)c3oc-2c1O`, the inhibition is 25.2% (active).
With `O=C(CCl)NC1CCCCN(Cc2cccc(C(F)(F)F)c2)C1=O` (configuration not stated) the figure was -1.65%.
The same measure for `C=CCN(Cc1ccc2c(c1)OCO2)C(C#CC1CC1)C(C)(C)C` (configuration not stated): -0.25%.
As to `O=C(CN1CCC(NC(=O)NCc2ccccc2)CC1)Nc1ccc2c(c1)OCCO2`, the inhibition was -0.43%.
In the case of `O=C(CSc1nc2ccccc2s1)N=Nc1c(O)[nH]c2ccccc12`, the inhibition is -0.8%.
Turning to `O=C(c1ccccn1)c1ncc(C(F)(F)F)cc1Cl`, the inhibition was 1.59%.
Turning to `O=C(NCC12CC3CC(C1)CC(CNC(=O)N1CCCC1)(C3)C2)N1CCCC1`, the inhibition is -0.47%.
Turning to `Cc1cccc(NC(=O)C[C@H]2CC[C@H]3[C@@H](COc4ccc(NC(=O)Nc5ccccc5)cc4C(=O)N3C)O2)c1`, the inhibition was 3.76%.
For the compound `O=C(Nc1ccccc1)N1CCN(Cc2nc3ccccc3c(=O)[nH]2)CC1`, the inhibition is -0.51%.
Turning to `C=C(C)C1CC23C(=O)C4(C(=O)c5ccccc5)C[C@@]5(C)CCC(CC2C1(C)C)(C4=O)C35OC` (some centres not stated), the inhibition was -0.5%.
With `CS(=O)(=O)c1ccc(Cl)c(NC(=O)COC(=O)c2cccc(S(=O)(=O)N3CCCC3)c2)c1`, the inhibition is 1.69%.
With `CSc1nccc(NC(=O)c2ccc(C(C)(C)C)cc2)n1` the figure was 7.02%.
With `O=C1c2ccccc2S(=O)(=O)N1CC(O)Cn1c2ccccc2c2ccccc21` (configuration not stated) the figure was 15.2% (active); with `C=CCN1C(=O)[C@@H](CC(=O)N2CCN(C(=O)c3ccco3)CC2)[C@]2(C(=O)OC)CCCCC=C12`, -0.31%; with `CN(C(=O)c1cccc(NC(=O)Cc2ccc(NC(=O)C3CCN(C(=O)C4CCCCC4)CC3)cc2)c1)C1CCC1`, 1.78%.
The same measure for `COc1ccc(C(=O)OCCN(C)C2CN(Cc3cn(Cc4cccc(C)c4)nn3)S(=O)(=O)C2)cc1OC` (configuration not stated): 3.3%.
On to `COc1ccc(CCNC(=O)CSc2nc3c([nH]2)c(=O)n(C)c(=O)n3C)cc1`, for which the inhibition was -0.19%.
The same measure for `O=C1N/C(=N\N=C\c2ccco2)SC1Cc1ccc(F)cc1` (configuration not stated): 2.17%.
With `COc1ccc(-n2ncc3c2CC(C)(C)CC3NC(=O)CCc2c(C)nn(C)c2C)cc1` (configuration not stated) the figure was 2.97%; with `O=[N+]([O-])c1cc(C(F)(F)F)ccc1NN=C1CCCC1`, 11.1% (active); with `O=C(c1cccc(C(F)(F)F)c1)N1CC[C@H]2[C@H](CCCN2Cc2cc(F)cc(F)c2)C1`, -2.47%.
As for `N#Cc1c(NC(=O)C2CCCO2)sc2c1CCCCC2` (configuration not stated), the inhibition was 12.2% (active).
As to `O=CN1CCN(C(=O)c2ccc3c(c2)OCO3)CC1`, the inhibition is 0.54%.
